POLH inh – DNA polymerase eta (human) inhibition; Q9Y253; recombinant Pol eta, fluorescent DNA replication assay; Potency, µM (highest dose often 114 µM), inactives show at the top dose activity change, negative = inhibition, usual class: inhibitors; 1.2% of 390,000 active; AID 588591; note: potency is the fitted concentration of half-maximal effect; % is set by controls: 0 for no effect and ±100 for the full control effect
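Pol eta (10 nM) was preincubated with compounds for 15 min at room temperature, after which fluorescent replication substrate (50 nM final) was added to start the reaction. Fluorescence was read kinetically at 0 and 10 min.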
Pol beta inh – DNA polymerase beta (human) inhibition; P06746; Pol beta primer extension/strand displacement, fluorescence kinetic; Potency, µM (top dose mostly 114 µM), for the others: at the highest dose activity change, negative = inhibition, usual class: inhibitors; 1.3% of 340,000 active; AID 485314; note: potency is the fitted concentration of half-maximal effect; % is set by controls: 0 for no effect and ±100 for the full control effect
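Pol beta (10 nM) was preincubated with compound for 15 min at room temperature. The reaction was then started with 50 nM substrate and read immediately and after a further 10 min at room temperature.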
Pol iota inh – inhibitors of human DNA polymerase iota; Pol iota fluorescent replication assay, 10 min; Potency, µM (highest dose often 115 µM), without a hit: at the top dose activity, negative = inhibition, actives largely listed as inhibitors; Q9UNA4; 1% of 390,000 active; note: potency is the fitted concentration of half-maximal effect
Target sequence (Q9UNA4 whole entry, looked up): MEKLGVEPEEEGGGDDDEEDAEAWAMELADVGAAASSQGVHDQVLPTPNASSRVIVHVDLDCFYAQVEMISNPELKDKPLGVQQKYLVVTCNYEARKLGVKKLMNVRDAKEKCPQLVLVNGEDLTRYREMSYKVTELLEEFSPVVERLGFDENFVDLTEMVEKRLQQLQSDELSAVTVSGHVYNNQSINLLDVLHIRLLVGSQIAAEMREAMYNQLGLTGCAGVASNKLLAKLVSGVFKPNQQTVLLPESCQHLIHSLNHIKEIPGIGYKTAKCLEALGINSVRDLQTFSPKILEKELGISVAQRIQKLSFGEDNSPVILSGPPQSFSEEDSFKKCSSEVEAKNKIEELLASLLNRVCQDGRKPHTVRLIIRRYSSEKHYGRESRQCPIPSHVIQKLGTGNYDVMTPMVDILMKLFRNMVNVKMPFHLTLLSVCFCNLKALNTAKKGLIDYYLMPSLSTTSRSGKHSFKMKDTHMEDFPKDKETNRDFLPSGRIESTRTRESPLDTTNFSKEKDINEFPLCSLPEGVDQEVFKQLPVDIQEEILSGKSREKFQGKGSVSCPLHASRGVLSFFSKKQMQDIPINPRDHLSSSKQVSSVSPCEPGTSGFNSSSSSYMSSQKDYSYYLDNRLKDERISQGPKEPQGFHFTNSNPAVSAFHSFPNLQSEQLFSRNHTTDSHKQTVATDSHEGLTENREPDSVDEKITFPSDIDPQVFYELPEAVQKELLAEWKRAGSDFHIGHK
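Pol iota at 10 nM preincubated 15 min with compounds at room temperature; reaction started with fluorescent substrate, 50 nM final. Fluorescence read kinetically at 0 and 10 min; buffer-only wells as negative control.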
Pol kappa inh – inhibitors of human DNA polymerase kappa; Q9UBT6; purified Pol kappa, fluorescent DNA synthesis assay, 10 min; Potency, µM (highest dose often 107 µM), without a hit: top-dose activity, negative = inhibition, usual class: inhibitors; 0.53% of 400,000 active; note: potency is the fitted concentration of half-maximal effect; % is set by controls: 0 for no effect and ±100 for the full control effect
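Kinetic fluorescence screen: compound preincubated 15 min RT with 10 nM enzyme; 50 nM substrate (final) initiates; reads at 0/10 min.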
PI5P4K alpha inh – blocks human PI5P4K alpha kinase activity; P48426; PI5P4Kalpha enzyme, ADP-Glo luminescence, 60 min; stronger effect = lower value; max response, %; 1.2% of 330,000 active; AID 652105; active = max response of -50% or lower; inconclusive = between -30% and -50%; inactive = -30% or higher; note: value at the top dose of about 77 µM; % is set by controls: 0 for no effect and ±100 for the full control effect
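PI5P4Kalpha ADP-Glo assay; 5 microM ATP final; 60 min RT reaction; HEPES pH 7.4/EGTA/CHAPS, 5% DMSO; controls lacking substrate or enzyme; luminescent end-point.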
WRN helicase inh – blocks human WRN helicase. WRN helicase unwinding, fluorescent forked duplex, kinetic. Potency, µM (top dose mostly 114 µM), without a hit: at the highest dose activity change, negative = inhibition, usual class: inhibitors. 0.46% of 360,000 active; note: potency is the fitted concentration of half-maximal effect; % is set by controls: 0 for no effect and ±100 for the full control effect; nearly all actives have a fitted effect of over 55% in size
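Enzyme (20 nM final) and test compound sit together 15 min at room temperature before substrate addition. Substrate is a single-forked duplex oligonucleotide (100 nM) labelled with fluorophore and quencher, with 2 mM ATP; helicase unwinding raises red fluorescence, read kinetically.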
* hit, by the source's call; [ ] = dose if it differs, or a comment. Shown are actives, neighbours in structure and some others; about 2.8% of the full set was active somewhere. Unless noted, calls come from the whole dose curve; as a rule, active = well fitted curve in the direction sought with a large enough effect; inconclusive = small, poorly fitted or top-dose-only effect, or another doubt; inactive = no such curve, though single readings can be large; an effect the other way counts as inactive or inconclusive.

Cc1cc(N2CCN(c3ccccc3F)CC2)n2cnnc2n1 was read as POLH inh -7%, Pol beta inh 11%, Pol iota inh 14% and Pol kappa inh -9%.
`CCn1c(C)cc(/C=C2/NC(=O)N(CC(=O)Nc3cccc(C)c3)C2=O)c1C` gave POLH inh 10%, Pol beta inh -2%, Pol iota inh 0%, Pol kappa inh -25%, PI5P4K alpha inh -10 and WRN helicase inh -2%.
Screening CCc1c(C)c(C#N)c2nc3ccccc3n2c1Nc1cccc(C(F)(F)F)c1 returned Pol beta inh 1%, Pol iota inh 6% and Pol kappa inh -3%.
For Cc1ccc2c(C(=O)CNc3nccs3)c[nH]c2c1 the results were Pol iota inh 18% and Pol kappa inh 6%.
Clc1ccccc1Nc1nc(-c2ccncc2)nc2ccccc12 was read as POLH inh -14%, Pol beta inh -16%, Pol iota inh 50µM*, Pol kappa inh -6%[60.1 µM], PI5P4K alpha inh -6 and WRN helicase inh 4%[11.6 µM].
For CC(=O)NN1C(=O)/C(=C\c2ccccc2)SC1=S the results were POLH inh 3%, Pol beta inh 13%, Pol iota inh inconclusive, Pol kappa inh 4%, PI5P4K alpha inh -14 and WRN helicase inh 4%.
CCOC(=O)c1ccc(NC(=O)N2CCN(Cc3ccccc3)CC2)cc1 was read as POLH inh -4%, Pol beta inh 0%, Pol iota inh 4%, Pol kappa inh -14%, PI5P4K alpha inh -3 and WRN helicase inh -8%.
O=C(NC1CCCCC1)c1ccc2c(c1)N(Cc1ccc(Cl)cc1)C(=O)c1ccccc1S2(=O)=O was read as POLH inh -20%, Pol beta inh 10%, Pol iota inh 24% and Pol kappa inh -2%.
`N#Cc1c(Nc2cccc(F)c2)sc2c(O)cc(=O)[nH]c12` gave POLH inh -26%, Pol beta inh inconclusive, Pol iota inh inconclusive, Pol kappa inh -6%, PI5P4K alpha inh -76* and WRN helicase inh -19%.
CNc1ccc(C=C2C=CC=C2)cc1 was read as Pol iota inh 5µM* and Pol kappa inh inconclusive.
`O=C(N/N=C\c1ccc(Br)o1)C1COc2ccccc2O1` (stereo unspecified) gave POLH inh 45µM*, Pol beta inh 35µM*, Pol iota inh 45µM*, Pol kappa inh -74%, PI5P4K alpha inh inconclusive and WRN helicase inh -15%[11.6 µM].
Screening CC(=C\c1ccccc1)/C=C1/SC(=S)N(CCCC(=O)O)C1=O returned POLH inh 25µM*, Pol beta inh -15%, Pol iota inh 25µM*, Pol kappa inh -26%, PI5P4K alpha inh -18 and WRN helicase inh 50µM*.
Screening COc1cc(/C=N/NC(=O)C(Cc2c[nH]c3ccccc23)NC(=O)OCC(C)C)cc([N+](=O)[O-])c1O (stereo unspecified) returned POLH inh inconclusive, Pol beta inh inconclusive, Pol iota inh 110%, Pol kappa inh -3%, PI5P4K alpha inh 1 and WRN helicase inh -20%.
Screening O=C(CN1C(=O)CC(c2ccco2)Sc2ccccc21)Nc1ccc(OC(F)(F)F)cc1 (stereo unspecified) returned POLH inh -5%, Pol beta inh 0%, Pol iota inh 6% and Pol kappa inh -11%.
For CC(C)CCOc1ccc(C(=O)Nc2sc3c(c2C#N)CCCCC3)cc1 the results were POLH inh 8%, Pol beta inh 7%, Pol iota inh -83% and Pol kappa inh 89µM*.
`NC(=O)C1Cc2ccccc2CN1S(=O)(=O)c1cccs1` (stereo unspecified) gave POLH inh -16%, Pol beta inh 4%, Pol iota inh 35%, Pol kappa inh 6%, PI5P4K alpha inh -2 and WRN helicase inh 2%.
`CCc1ccc2[nH]c(=O)c(C3C(C#N)=C(N)Oc4c3ccc3cccnc43)cc2c1` (stereo unspecified) gave POLH inh inconclusive, Pol beta inh 19%, Pol iota inh 45%, Pol kappa inh -21%, PI5P4K alpha inh -51* and WRN helicase inh -14%.
Screening Cc1onc(-c2ccccc2)c1C(=O)Nc1sc2c(c1C#N)CCC2 returned POLH inh 28µM*, Pol beta inh 20µM*, Pol iota inh 20µM*, Pol kappa inh inconclusive and WRN helicase inh 50µM*.
Cc1cc(/C=N/n2c(COc3ccccc3)nc3ccccc3c2=O)c(O)c([N+](=O)[O-])c1 was read as POLH inh inconclusive, Pol beta inh -5%, Pol iota inh -13%, Pol kappa inh -16%, PI5P4K alpha inh -51* and WRN helicase inh inconclusive.
For CC(C)c1ccc(Nc2nnns2)cc1 the results were POLH inh -2%, Pol beta inh 4%, Pol iota inh 147%, Pol kappa inh 4%, PI5P4K alpha inh -22 and WRN helicase inh inconclusive.
O=C1CC(c2ccccc2)=NN1c1nc(-c2ccccc2)cs1 was read as POLH inh -20%, Pol beta inh 32µM*, Pol iota inh 20µM*, Pol kappa inh 40µM*, PI5P4K alpha inh inconclusive and WRN helicase inh 0%[11.6 µM].
COc1ccc(CNC(=O)CCc2c(C)nc3nc(CNC(=O)OC(C)(C)C)nn3c2C)cc1 was read as POLH inh -5%, Pol beta inh 37%, Pol iota inh 13% and Pol kappa inh -6%.
CCC(=O)O[C@H]1C(O[C@@H]2C(C)[C@H](O[C@H]3C[C@@](C)(OC)C(O)C(C)O3)C(C)C(=O)OC(CC)[C@@](C)(O)C(O)[C@H](C)C(=O)C(C)C[C@]2(C)O)OC(C)CC1N(C)C (stereo partly specified) was read as Pol kappa inh 32µM*.
O=C(CSc1nc(C2CC2)nc2sc3c(c12)CCCC3)NCc1ccco1 was read as POLH inh -1%, Pol beta inh -3%, Pol iota inh 8%, Pol kappa inh -4% and WRN helicase inh -4%.
O=C(O)CCn1c(SCCc2ccccc2)nc2ccccc21 was read as POLH inh -13%, Pol iota inh 139%, Pol kappa inh 0%, PI5P4K alpha inh 3 and WRN helicase inh -18%.
For O=S(=O)(Cc1noc(-c2ccc(Cl)cc2)n1)Cc1ccco1 the results were POLH inh -2%, Pol beta inh 14µM*, Pol iota inh 50µM*, Pol kappa inh inconclusive, PI5P4K alpha inh -19 and WRN helicase inh -19%.
Screening COc1ccc(NC(=O)c2cc3cccc(OC)c3oc2=Nc2ccc(C(=O)O)cc2)cc1OC returned POLH inh 14µM*, Pol beta inh inconclusive, Pol iota inh -8%, Pol kappa inh -37%, PI5P4K alpha inh 0 and WRN helicase inh -5%.
`CSc1ccc2nnc(-c3ccc(C)cc3)n2n1` gave Pol iota inh 4% and Pol kappa inh -11%.
Screening Oc1ccc2ccccc2c1-c1sc(Nc2ccccc2)n[n+]1-c1ccc(F)cc1 returned POLH inh 7%, Pol beta inh 9%, Pol iota inh 22%, Pol kappa inh -5%, PI5P4K alpha inh 1 and WRN helicase inh 34%.
`Cc1ccc(Nc2n[nH]c(=S)s2)c(C)c1` gave POLH inh 0%, PI5P4K alpha inh -88* and WRN helicase inh -2%.
